# Assays:
# [1] = target: T1, Aspartate--tRNA(Asp/Asn) ligase (Mycobacterium tuberculosis (strain ATCC 25618 / H37Rv)) (UniProt P9WFW3); assay: Assay for Asp RNA synthetase-1 from Mycobacterium tuberculosis; assay type: functional; set-up: scale not given: direction of the effect not stated beside the values; conditions: 30 µM; further: in the data most compounds retested in dose-response had high values
# T1 sequence (whole entry): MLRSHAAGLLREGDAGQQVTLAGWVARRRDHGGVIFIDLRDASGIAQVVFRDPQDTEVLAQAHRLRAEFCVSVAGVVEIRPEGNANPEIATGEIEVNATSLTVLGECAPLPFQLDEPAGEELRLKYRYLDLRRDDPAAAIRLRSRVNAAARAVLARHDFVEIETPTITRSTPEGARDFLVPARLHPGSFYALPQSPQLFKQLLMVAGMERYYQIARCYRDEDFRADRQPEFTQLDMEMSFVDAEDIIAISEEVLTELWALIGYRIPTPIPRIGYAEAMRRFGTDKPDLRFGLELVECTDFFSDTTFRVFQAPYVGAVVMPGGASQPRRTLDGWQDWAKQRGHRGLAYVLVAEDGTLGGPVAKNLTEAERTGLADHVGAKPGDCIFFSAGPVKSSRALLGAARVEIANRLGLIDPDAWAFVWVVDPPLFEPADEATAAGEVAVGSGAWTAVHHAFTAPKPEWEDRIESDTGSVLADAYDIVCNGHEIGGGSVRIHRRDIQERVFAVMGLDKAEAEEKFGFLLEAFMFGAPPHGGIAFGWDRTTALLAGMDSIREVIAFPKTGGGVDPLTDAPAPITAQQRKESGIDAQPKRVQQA
# [2] = target: Shiga toxin 2 (Escherichia coli O157:H7) (UniProt P09385+P09386); assay: E. coli 0.157:H7 Shiga Toxin SOP - stx2 screening assay; assay type: functional; set-up: scale not given: direction of the effect not stated beside the values; conditions: 30 µM
Structure (SMILES),Percent Effect [1] [%],Percent Effect [2] [%]
CNc1cc(C2CCCN2Cc2ccccc2C(=O)O)ccn1 (centres undefined),-0.938,-8.27
Cn1cc(C2CCCN2C(=O)c2ccc(Br)o2)cn1 (centres undefined),-1.8,28.5
Cc1ncsc1C(=O)N(C)CCc1ccncc1,-1.68,19.9
Cn1cc(C2CC(=O)NC23CCN(CC2CC2)CC3)cn1 (centres undefined),-4.05,-21.4
Cn1cccc1C(=O)N1CCCC2(CCN(CCN3CCCC3)C2=O)C1 (centres undefined),-3.77,-30.4
Cc1cc(=O)n(CC(=O)NCCC(C)C)c(-c2cccc(Cl)c2)n1,12.2,-9.6
CN(C)C(=O)C1CN(Cc2cscn2)CCN(S(C)(=O)=O)C1 (centres undefined),0.521,-12.3
O=C(NCc1nnc2n1CCCC2)N1CCc2ccccc2C1,1.56,-5.06
COc1ccc(-c2nc(CN3CCc4c(ncn4C)C3)cs2)cc1,-3.7,-71.2
c1ccc(C[C@H]2CN(Cc3nccs3)CC[C@H]2OCC2CC2)cc1,3.93,16
Cc1nc(CN2C(=O)C[C@H]3[C@H]2CCN3C2CCOCC2)cs1,-3.97,9.23
COc1ccc(F)c(CN2CCC(c3cc(O)nc(C)n3)C2)c1 (centres undefined),-6.3,-8.55
Cc1nn(C)c(Cl)c1C1CCCN1C(=O)c1cc(Cl)c[nH]1 (centres undefined),1.85,16.5
CN(C)C(=O)c1cccc(NC(=O)N(CCO)Cc2ccsc2)c1,-4.93,-18.5
CCn1nnc2c1C(COC)CN(C(=O)Cc1cccs1)C2 (centres undefined),-8.15,-30.3
O=C(c1cccnc1-n1cncn1)N1CCN(CC2CC2)CC1,0.524,-1.68
Cc1cccc(-c2ccc(C(=O)NCCN(C)C3CC3)c(=O)[nH]2)c1,4.25,19.3
CCn1cc(CN2CCCC(CO)(CCc3ccccc3)C2)c(C)n1 (centres undefined),0.494,-5.78
CN(C)c1cc2c(nn1)CCN(C(=O)Cc1noc3ccccc13)C2,0.589,-8.79
COc1ccc(CNC(=O)Nc2cccnc2N2CCCC2)cc1O,0.235,10.6
O=C(CCN1CCCN(c2nccs2)CC1)NCC1CCCCC1,-3.75,-2.79
COc1cc(C(=O)N2CCCS2(=O)=O)cc(Cl)c1OC,-11.2,-4.54
FC(F)(F)C1CCc2nnc(CNCc3ccsc3)n2C1 (centres undefined),-0.0705,3.92
NCC(c1ccccc1)N1CCc2sccc2C1 (centres undefined),-4.25,-7.32
CC(C)Oc1ncccc1CNC(=O)C1CCCN(C(=O)C2CC2)C1 (centres undefined),-4.79,33.3
CCc1nccn1C1CCCN(C(=O)Cc2ccc(OC)c(F)c2)C1 (centres undefined),-7.86,4.47

Structure (SMILES),Percent Effect [1] [%],Percent Effect [2] [%]
CC(NC(=O)NCc1ccc(Cl)cc1)c1ccccn1 (centres undefined),0.364,-27.4
Cc1cccc(-c2nc(CN3CCCCC3Cn3cncn3)no2)c1 (centres undefined),-2.9,15.3
CN1CCN(Cc2cccnc2)C2(CCN(c3ncc(F)cn3)C2)C1=O (centres undefined),4.87,-19.6
Cc1oc(C)c(C(=O)NCc2ccccn2)c1C,-4.72,26.9
COc1ccc(C)cc1CNCc1ccc(-n2nc(C)cc2C)nc1,-2.68,26.6
CC(=O)c1cccc(NC(=O)COc2c(C)n(C)ccc2=O)c1,1.07,-59.3
CCn1nc(C)c2ccn(CC(=O)NC3CCCC3)c(=O)c21,4.68,12.1
O=C([C@H]1COC[C@H]2CN(Cc3ccco3)C[C@H]21)N1CCCO1,6.23,-30.2
CCOC1CCCN(C(=O)c2sccc2-n2cnnn2)C1 (centres undefined),-4.21,-8.57
C1CCCN(c2nc(C3CC3)ns2)CC1,-2.7,-28.7
Cc1cc(C)n(CC2CCCCN2C(=O)c2ccc3c(c2)OCO3)n1 (centres undefined),-5.57,-5.42
COc1ccc(Br)c(C(=O)NCCNc2ccc(C(F)(F)F)cn2)c1,7.7,23.3
Cc1nn(C)c(C)c1NC(=O)CN1CCc2c(nc(C(C)C)n2C)C1,-0.413,5.73
C[C@H]1CN(Cc2cnn(C)c2)C[C@@]12CCN(Cc1cccnc1)C2=O,-2.89,-10.2
COc1cccc(-c2nc(C)c(C(=O)N[C@@H](C)C(=O)O)s2)c1,-1.66,-52
COc1cccc(OCC2CCCN(C(=O)c3cnc(C)nc3O)C2)c1 (centres undefined),-0.346,2.77
Cc1cc(C(=O)N2CCCCC2C)ccc1NCCCO (centres undefined),-5.49,11.1
COCCOc1ccc(NC(=O)C2CCC2)cn1,-1.46,-10.4
O=C(NCCCN1CCc2ccccc2C1)c1cccnc1O,-2.28,-68.5
O=C(C1=CCCC1)N1C[C@@H]2COC[C@]2(COc2cccnc2)C1,-3.68,1.76
CCOCC(O)CN1CCN(C(=O)c2cccc(F)c2)CC1 (centres undefined),0.145,-5.86
Cc1ncc(S(C)(=O)=O)c(C2CCCNC2)n1 (centres undefined),0.276,-2.77
O=C(NCCCn1cccn1)C1(c2ccc(Br)cc2)CC1,0.575,8.42
O=C(CN1CCCC1Cn1cncn1)NCCc1c(F)cccc1F (centres undefined),1.46,-12.5
O=C1CCC2(CCN(Cc3ccc(F)cc3)CC2)N1Cc1ccccc1,-0.182,6.77
CCn1ncc2c1C(COC)CN(Cc1ccc(OC)cc1)C2 (centres undefined),-4.44,-3.46
